Screening results (PubChem BioAssay)
Rows were chosen to be rich in hits. Some 13% of all compounds tested hit in one or more screens of this group.
FMDV antiviral: antivirals against foot and mouth disease virus; FMDV antiviral cell-based qHTS; hit rate 1.2% among 410,000; Potency, µM (top dose mostly 57.9 µM), without a hit: at the top dose activity change, negative = inhibition, hits mostly inhibitors; calls by dose curve; tested in HEK293T cells; also: read-out not given here; potency is read from the fitted curve at half-maximal effect; % is scaled to controls: 0 for no effect and ±100 for the full control effect; nearly all actives have a fitted effect of over 45% in size
LASV entry inh: blocks Lassa virus binding to or entry into cells; hit rate 1.2% among 300,000; Lassa virus pseudotype entry inhibition, cell reporter; Potency, µM (doses to about 37.9 µM), for inactives: at the top dose activity change, negative = inhibition, most hits filed as inhibitors; calls by dose curve; tested in HEK293 cells; also: potency is read from the fitted curve at half-maximal effect; % is scaled to controls: 0 for no effect and ±100 for the full control effect; nearly all actives have a fitted effect of over 50% in size
Marburg entry inh: blocks Marburg virus binding to or entry into cells. hit rate 1.8% among 300,000. Marburg virus pseudotyped entry inhibition, cell reporter. Potency, µM (highest dose often 37.8 µM), for inactives: at the top dose activity change, negative = inhibition, most hits filed as inhibitors. AID 540276; calls by dose curve; tested in HEK293 cells; also: potency is read from the fitted curve at half-maximal effect; % is scaled to controls: 0 for no effect and ±100 for the full control effect
HCV inhibitor: inhibitors of hepatitis C virus infection. Huh7.5.1 HCVcc-Cre infection, luciferase reporter, 44 h. hit rate 3.4% among 340,000. AID 651820. Potency, µM (top dose mostly 41.8 µM), without a hit: at the highest dose activity change, negative = inhibition, actives largely listed as inhibitors; active = well fitted inhibition curve with a large enough effect; inconclusive = small, poorly fitted or top-dose-only effect, or another doubt; inactive = no such curve, though single readings can be large or run the other way; also: potency is read from the fitted curve at half-maximal effect; % is scaled to controls: 0 for no effect and ±100 for the full control effect
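Compounds are dispensed onto cells plated 4 h earlier at 1,000 per well, with HCVcc-Cre virus (about 0.5 moi) added next. Following 44 h of culture, luminescent signal is measured for 15 sec after 15 min with substrate at room temperature.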
Shiga inhibitor: blocks Shiga toxin action in Vero cells. Vero cells, Shiga toxin protein synthesis inhibition reporter. inhibition, % at 38.7 µM. hit rate 9.2% among 290,000. AID 2315; in the data active = inhibition mostly above about 28%, no sharp cut-off; inactive = mostly below about 43%; also: 0% is about no effect
Cycloheximide cs: counter-screen for Shiga toxin inhibitors: cycloheximide protein synthesis inhibition; max response, %; cell reporter, cycloheximide protein synthesis inhibition counterscreen; hit rate 12% among 300,000; in the data active = max response mostly above about 13%, no sharp cut-off; inactive = mostly below about 14%; also: read at 38.3 µM for the half of the compounds with a filed dose; 0% is about no effect
The depositor's hits bear a star; ? = inconclusive; nt = no result shown; [ ] = remark or other dose.

SMILES | FMDV antiviral | LASV entry inh | Marburg entry inh | HCV inhibitor | Shiga inhibitor | Cycloheximide cs
COc1ccc(NC(=O)CCSc2ccc(F)cc2)cc1 | 13% | -20%[46.1 µM] | ? | -7% | 57* | 34*
CCOc1ccc(NC(=O)CSc2ccccc2N)cc1 | 73% | nt | 3.5µM* | -14% | 118* | 39*
Clc1ccccc1-c1nnc(-c2ccccc2Cl)o1 | nt | -20% | 18% | -9% | 68* | 32*
C=CCNC(=O)C1CCN(c2cc(C)nc(-c3ccccc3)n2)CC1 | -1% | -21%[46.1 µM] | 3%[46.1 µM] | -13% | -10 | -3
CC(C)NC1(C(N)=O)CCNCC1 | -8% | -5%[46.1 µM] | 11%[46.1 µM] | 3% | nt | nt
COc1ccc(/C=N/NC(=O)CCn2nc(C)cc2C)cc1 | -8% | ? | 4%[46.1 µM] | 1% | 13 | 3
CSc1nnc(Cn2c(=O)sc3ccccc32)n1-c1ccccc1 | -12% | nt | nt | -12% | 19 | -2
O=S(=O)(CCSc1ccc(C(F)(F)F)cn1)c1ccccc1 | 14% | nt | nt | -3% | 30 | 15
CCCCc1nc2cc(C(=O)NC(C)c3cnn(C)c3)ccc2o1 (centres undefined) | 56% | nt | nt | -23% | 66* | 34*
O=C(Nc1ccc(OC(F)(F)F)cc1)c1ccccc1-n1cnnn1 | -5% | nt | nt | -19% | nt | nt
CC(OC(=O)c1ccco1)C(=O)Nc1ccc(Cl)cn1 (centres undefined) | 1% | 4%[46.1 µM] | -7%[46.1 µM] | -6% | 23 | 14
Cc1cc(C)nc(-n2nc(C)cc2NC(=O)c2ccc(S(=O)(=O)N3CCOCC3)cc2)n1 | 8% | nt | nt | -4% | -7 | -3
O=C(Nc1ccc2c(c1)OCCO2)N1CCN(c2ccccc2)CC1 | -1% | 7% | -15% | -6% | 47* | 20*
CCOC(=O)N(C)C[C@H]1OCc2cn(nn2)CCCC(=O)N([C@H](C)CO)C[C@@H]1C | -21% | nt | nt | nt | nt | nt
CC(=O)c1cccc(NC(=O)CCNC(=O)c2cccc(C)c2)c1 | -9% | -17%[46.1 µM] | 4%[46.1 µM] | -18% | -10 | 6
O=C(NC1CCCC1)C1=COCCO1 | -24% | 7% | 11% | 10% | 3 | -5
CCCNC(=O)c1cc(C2CCCN(C(=O)c3ccc(OC)cc3)C2)on1 (centres undefined) | -6% | nt | nt | nt | nt | nt
N#C/C(=C\c1cccs1)Sc1nc2ccccc2s1 | 20% | 1% | ? | ? | 44* | 31*
N#Cc1cc2ccccc2nc1N | 16% | ? | 38%[46.1 µM] | 16% | 9 | -2
Cc1cc(Cl)c2oc(C(=O)N(C)CC3CCOCC3)c(C)c2c1 | 7% | nt | nt | -11% | 71* | 38*
Cc1cc2ncc(-c3cccs3)nc2cc1C | -31% | nt | nt | -5% | 101* | 51*
CC1CC(C)CN(C(=O)Cn2c(SCC(=O)N3CCc4ccccc4C3)nc3ccccc32)C1 (centres undefined) | -17% | -13% | -24% | 9% | 10 | -4
Cc1cccc(Nc2ccc(NCc3ccccc3)nn2)c1 | 59% | nt | nt | 9% | 87* | 31*
CCCCCC1CC(CC(=O)NC(=S)Nc2ccc([N+](=O)[O-])cc2)C(=O)O1 (centres undefined) | 11% | -1% | 28% | -5% | -7 | -1
COc1ccc(-c2csc3nc(-c4cccnc4)nc(Cl)c23)cc1OC | ? | ? | ? | ? | -8 | 4
SMILES | FMDV antiviral | LASV entry inh | Marburg entry inh | HCV inhibitor | Shiga inhibitor | Cycloheximide cs
O=C(NC(=S)Nc1ccc(N2CCN(C(=O)c3ccccc3)CC2)cc1)c1cccs1 | ? | ? | ? | 32µM* | -9 | -4
Cc1cc(Br)ccc1OCC(=O)NNC(=O)C(=O)Nc1ccccc1 | 23% | 23% | ? | -12% | 50* | 13
CCC1CCCCN1S(=O)(=O)c1ccc(C(=O)N(CCCN(C)C)c2nc3cc4c(cc3s2)OCO4)cc1 (centres undefined) | -14% | ? | ? | 13µM* | -6 | 6
COc1ccccc1Nc1nc(-c2cccs2)cs1 | 55% | ? | ? | ? | 77* | 37*
O=C(CNS(=O)(=O)c1cccs1)N1CCc2ccccc2C1 | 44% | 3% | ? | 0% | 55* | 48*
C/C(=N\NC(=O)c1cc(-c2cccnc2)nc2ccccc12)c1ccc(O)cc1O | -14% | 6.3µM* | 7.1µM* | 4µM* | 13 | 9
Cc1ccc(-c2cc(Cc3ccccc3)c(=O)[nH]n2)cc1 | -9% | 2.5µM* | 1% | -5% | 34 | 11
CN(C)CCOC1c2ccccc2C=Cc2ccccc21 | -26% | ? | ? | ? | nt | nt
Cc1cc(C)cc(N(CCC#N)C(=O)COC(=O)C2=COCCO2)c1 | -12% | -1%[46.1 µM] | 18% | ? | nt | nt
CSc1ccc(/C=C/c2cc(=O)c3ccccc3[nH]2)cc1 | -28% | 3% | ? | ? | 74* | 15*
CCS(=O)(=O)N1N=C(c2cccc(NS(C)(=O)=O)c2)CC1c1cccs1 (centres undefined) | 6% | nt | nt | 11% | -3 | -3
CC(C)[C@H](NC(=O)c1ccccc1)C(=O)OCC(=O)N1CC2(C)CC1CC(C)(C)C2 (some centres undefined) | -10% | -2% | -14% | 2% | -6 | -2
CCN(CC)S(=O)(=O)c1cccc(NC(=O)CNc2cccc(S(=O)(=O)N3CCCC3)c2)c1 | -5% | ? | ? | 2.5µM* | -10 | -2
CCC(=O)N1CCc2cc(Br)cc(S(=O)(=O)NCc3ccco3)c21 | 60% | 0% | ? | 0% | 106* | 35*
Cc1nc2ccc(NC(=O)COc3cccc(F)c3)cc2s1 | 16% | nt | nt | -17% | 31 | 26*
COc1ccc(N/N=C(\C#N)C(=N)N2CCOCC2)cc1 | 29% | nt | nt | ? | 36 | 29*
Cc1cnc(SCc2ccccn2)nc1C1CCCN(C(=O)c2scc3c2CCCC3)C1 (centres undefined) | 16µM* | nt | nt | nt | nt | nt
Cc1ccc(C23CC4CC(CC(NC(=O)N5CCN(C)CC5)(C4)C2)C3)cc1 | -30% | ? | ? | 13µM* | -10 | -3
CCN(CC)CCN(C(=O)c1ccc2ccccc2c1)c1nc2ccc(F)cc2s1 | -19% | 9%[46.1 µM] | ? | ? | 51* | 9
Cc1ccc(NC(=S)/C(=C(\[O-])c2ccc(Cl)s2)[n+]2cccc(CO)c2)cc1C | 8% | 15% | ? | ? | 68* | 40*
Cc1ccc(OCCn2ccnc2)c([N+](=O)[O-])c1 | -5% | nt | nt | 0% | -6 | -2
COc1ccc(-c2nnc(SCc3ccccc3F)o2)cc1OC | 0% | 0% | -18% | -37% | 52* | 21
Cc1c(C(=O)N(C)c2cccc(Cl)c2)cnn1-c1ccccc1 | 0% | nt | nt | -13% | 60* | 39*
Fc1ccccc1-c1nc2ccccc2[nH]1 | 40% | 10% | ? | -4% | 111* | 39*
